Structures can show the parent of a compound that is named as a salt.
Key:
Settings in all cases: 10 µM; exposure time 6 h
[1] = test system: Danio rerio larvae (5 dpf); test: difference in excitability vs DMSO (percentage points); higher = more excitable than DMSO
In short: (§1)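 Library compounds were tested at 10 µM final in 100 µL egg water on wild-type 5 dpf zebrafish larvae in 96-well plates for 6 h, with 48 larvae per compound. After 3 h, plates at 28.5 ℃ were imaged every 6 s during a 3-h run of moving lines and 100 ms, 400Hz tones. Behaviours were quantified by Z-LaP Tracker and reported as the compound mean less the vehicle control mean, in percentage points.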

[2] = test system: Danio rerio larvae (5 dpf); test: difference in startle response vs DMSO (percentage points); higher = stronger startle than DMSO
In short: as §1

[3] = test system: Danio rerio larvae (5 dpf); test: difference in activity during first hour vs DMSO (percentage points); higher = more activity than DMSO
In short: as §1

[4] = test system: Danio rerio larvae (5 dpf); test: difference in habituation to acoustic stimuli vs DMSO (percentage points); higher = more habituation than DMSO
In short: as §1

[5] = test system: Danio rerio larvae (5 dpf); test: difference in combined optomotor response to red, green and blue moving lines vs DMSO (percentage points); higher = stronger optomotor response than DMSO
In short: as §1

SMILES	difference in excitability [1]	difference in startle response [2]	difference in activity during first hour [3]	difference in habituation to acoustic stimuli [4]	difference [5]
C[C@](N)(Cc1ccc(O)c(O)c1)C(=O)O [L-(-)-α-Methyldopa]	2.76	-2.74	3.45	-1.83	6
CN(C)CCOC(c1ccc(Cl)cc1)c1ccccn1 (stereo not given) [Carbinoxamine (maleate)]	8.33	3.19	-11.6	5.36	-7.17
CC(=O)OCC(=O)[C@@]12OC3(CCCC3)O[C@@H]1C[C@H]1[C@@H]3CCC4=CC(=O)C=C[C@]4(C)[C@@]3(F)[C@@H](O)C[C@@]12C [Amcinonide]	8.43	5.38	-7.56	-0.863	4.08
CCC1=C[C@@H]2CN(C1)Cc1c([nH]c3ccccc13)[C@@](C(=O)OC)(c1cc3c(cc1OC)N(C)[C@H]1[C@@](O)(C(=O)OC)[C@H](OC(C)=O)[C@]4(CC)C=CCN5CC[C@]31[C@@H]54)C2 [Vinorelbine (tartrate)]	11.6	-5.75	3.25	-2.19	-4.51
CC(CCc1ccc(O)cc1)NCCc1ccc(O)c(O)c1 (stereo not given) [Dobutamine (hydrochloride)]	10.9	6.81	-2.65	12	13.9
CCC(=O)O[C@]1(C(=O)CCl)[C@@H](C)C[C@H]2[C@@H]3C[C@H](F)C4=CC(=O)C=C[C@]4(C)[C@@]3(F)[C@@H](O)C[C@@]21C [Halobetasol Propionate]	12.1	1.54	3.96	-4.09	3.99
CCCCN1C[C@H](O)[C@@H](O)[C@H](O)[C@H]1CO [N-Butyldeoxynojirimycin (hydrochloride)]	-7.96	4.45	16.1	5.5	4.55
CCCSc1ccc2[nH]c(NC(=O)OC)nc2c1 [Albendazole]	17.3	4.02	4.4	0.0113	3
CCCCC[C@H](O)CC[C@@H]1[C@H]2Cc3cccc(OCC(=O)O)c3C[C@H]2C[C@H]1O [Treprostinil]	-4.04	-1.85	4.94	-2.5	-6.11
NC(=O)N1c2ccccc2CC(=O)c2ccccc21 [Oxcarbazepine]	-3.21	8.33	10.1	0.525	8.73
CCS(=O)(=O)N1CC(CC#N)(n2cc(-c3ncnc4[nH]ccc34)cn2)C1 [Baricitinib]	7.57	-3.92	10.9	-5.36	5.99
CC(O)(P(=O)(O)O)P(=O)(O)O [Etidronate (sodium salt)]	5.12	2.23	11.4	-1.7	4.9
O=C(c1ccc(OCCN2CCCCC2)cc1)c1c(-c2ccc(O)cc2)sc2cc(O)ccc12 [Raloxifene (hydrochloride)]	22	-0.808	-9.71	2.6	1.59
CS(=O)(=O)c1cccc(C[C@H](NC(=O)c2c(Cl)cc3c(c2Cl)CCN(C(=O)c2ccc4ccoc4c2)C3)C(=O)O)c1 [Lifitegrast]	5.68	2.04	16.5	0.0295	7.02
CO[C@H]1/C=C/O[C@@]2(C)Oc3c(C)c(O)c4c(O)c(c(/C=N/N5CCN(C6CCCC6)CC5)c(O)c4c3C2=O)NC(=O)/C(C)=C\C=C\[C@H](C)[C@H](O)[C@@H](C)[C@@H](O)[C@@H](C)[C@H](OC(C)=O)[C@@H]1C [Rifapentine]	24.8	-0.153	-3.15	6.16	6.78
NS(=O)(=O)c1cc2c(cc1C(F)(F)F)NC(Cc1ccccc1)NS2(=O)=O (stereo not given) [Bendroflumethiazide]	1.38	-5.47	3.78	-7.63	-4.26
O=C1Cc2cc(CCN3CCN(c4nsc5ccccc45)CC3)c(Cl)cc2N1 [Ziprasidone (hydrochloride hydrate)]	26.8	5.81	11.2	-6.75	5.5
COC(=O)N[C@H](C(=O)N[C@@H](Cc1ccccc1)[C@@H](O)CN(Cc1ccc(-c2ccccn2)cc1)NC(=O)[C@@H](NC(=O)OC)C(C)(C)C)C(C)(C)C [Atazanavir]	-0.672	-1.55	-1.56	-0.953	2.7
C[N+](C)(C)C[C@H](O)CC(=O)[O-] [L-Carnitine]	-2.51	-2.46	8.51	4	3.58
CN1CCN(CCCN2c3ccccc3Sc3ccc(C(F)(F)F)cc32)CC1 [Trifluoperazine (hydrochloride)]	11.8	-1.73	23.8	-10.9	-0.14
O=C1NC(c2ccccc2)(c2ccccc2)C(=O)N1COP(=O)(O)O [Fosphenytoin (sodium salt)]	1.33	6.03	-3.5	3.61	0.0516
CCN1C(=O)NC(c2ccccc2)C1=O (stereo not given) [Ethotoin]	-4.35	11.7	-2.99	0.909	-3.6
Cc1ccc(C(=O)c2ccc(CC(=O)O)n2C)cc1 [Tolmetin (sodium salt hydrate)]	-2.25	2.51	13.8	1.94	7.94

SMILES	difference in excitability [1]	difference in startle response [2]	difference in activity during first hour [3]	difference in habituation to acoustic stimuli [4]	difference [5]
CC1Cc2ccccc2N1NC(=O)c1ccc(Cl)c(S(N)(=O)=O)c1 (stereo not given) [Indapamide]	4.58	1.23	7.09	-1.64	1.06
COC(=O)C1=C(C)NC(C)=C(C(=O)OC(C)C)C1c1cccc2nonc12 (stereo not given) [Isradipine]	11.7	-10.9	-0.814	-7.82	-17.2
OC(CCN1CCCCC1)(c1ccccc1)C1CC2C=CC1C2 (stereo not given) [Biperiden (hydrochloride)]	9.71	-7.39	-0.127	-10.7	-2.85
CCOC(=O)[C@H](CCc1ccccc1)N[C@@H](C)C(=O)N1[C@H](C(=O)O)C[C@@H]2CCC[C@@H]21 [Ramipril]	-5.85	-2.41	5.42	-0.379	7.67
CC(C)NCC(O)c1ccc(O)c(O)c1 (stereo not given) [Isoproterenol (hydrochloride)]	-11.9	-6.4	45.9	1.72	6.58
Nc1nc(CC(=O)Nc2ccc(CCNC[C@H](O)c3ccccc3)cc2)cs1 [Mirabegron]	15.7	-0.811	3.64	-4.56	3.08
CC(=O)OCC(=O)[C@@]1(OC(C)=O)[C@@H](C)C[C@H]2[C@@H]3C[C@H](F)C4=CC(=O)C=C[C@]4(C)[C@@]3(F)[C@@H](O)C[C@@]21C [Diflorasone Diacetate]	10.5	-5.05	-4.84	-1.12	-4.79
CCCSc1nc(N[C@@H]2C[C@H]2c2ccc(F)c(F)c2)c2nnn([C@@H]3C[C@H](OCCO)[C@@H](O)[C@H]3O)c2n1 [Ticagrelor]	4.33	1.19	2.64	1.79	9.27
CCC(C)n1ncn(-c2ccc(N3CCN(c4ccc(OCC5COC(Cn6cncn6)(c6ccc(Cl)cc6Cl)O5)cc4)CC3)cc2)c1=O (stereo not given) [Itraconazole]	15.4	-0.629	-2.15	-5.43	4.73
C[C@@H]1[C@H](O)[C@@H](C)/C=C/C=C/C=C/C=C/C=C/C=C/C=C/[C@H](O[C@@H]2O[C@H](C)[C@@H](O)[C@H](N)[C@@H]2O)C[C@@H]2O[C@](O)(C[C@@H](O)C[C@@H](O)[C@H](O)CC[C@@H](O)C[C@@H](O)CC(=O)O[C@H]1C)C[C@H](O)[C@H]2C(=O)O [Amphotericin B]	-0.355	0.384	4.13	-0.401	1.13
C[N+]1(C)[C@@H]2CC[C@H]1C[C@@H](OC(=O)C(O)c1ccccc1)C2 (stereo not given in full) [Methylhomatropine (bromide)]	5.63	0.325	2.46	1.2	-3.01
CC(C)Cc1ccc(C(C)C(=O)O)cc1 (racemic) [(±)-Ibuprofen]	15.5	-4.17	-2.46	3.85	6.34
CCOC(=O)[C@H](CCc1ccccc1)N[C@@H](C)C(=O)N1Cc2cc(OC)c(OC)cc2C[C@H]1C(=O)O [Moexipril (hydrochloride)]	11.9	-4.62	7.71	2.63	-1.21
CCNC(=O)[C@@H]1CCCN1C(=O)[C@H](CCCNC(=N)N)NC(=O)[C@H](CC(C)C)NC(=O)[C@@H](CC(C)C)NC(=O)[C@H](Cc1ccc(O)cc1)NC(=O)[C@H](CO)NC(=O)[C@H](Cc1c[nH]c2ccccc12)NC(=O)[C@H](Cc1c[nH]cn1)NC(=O)[C@@H]1CCC(=O)N1 [Leuprorelin (acetate)]	16.2	-0.397	-3.87	1.37	4.92
CNS(=O)(=O)Cc1ccc2[nH]cc(CCN(C)C)c2c1 [Sumatriptan (succinate)]	7.61	3.38	-12.9	5.35	-4.54
CO[C@H]1/C=C/O[C@@]2(C)Oc3c(C)c(O)c4c(O)c(c5c(nc6cc(C)ccn65)c4c3C2=O)NC(=O)/C(C)=C\C=C\[C@H](C)[C@H](O)[C@@H](C)[C@@H](O)[C@@H](C)[C@H](OC(C)=O)[C@@H]1C [Rifaximin]	-5.63	-5.31	13.2	0.472	0.85
CCOc1nc2cccc(C(=O)OC(C)OC(=O)OC3CCCCC3)c2n1Cc1ccc(-c2ccccc2-c2nn[nH]n2)cc1 (stereo not given) [Candesartan Cilexetil]	12.4	-6.23	-2.86	-2.83	-2.76
CC(=O)OCC(=O)[C@@]12OC(C)(C)O[C@@H]1C[C@H]1[C@@H]3C[C@H](F)C4=CC(=O)C=C[C@]4(C)[C@@]3(F)[C@@H](O)C[C@@]12C [Fluocinonide]	0.338	2.99	-1.35	-2.83	0.257
C#C[C@]1(O)CC[C@H]2[C@@H]3CCC4=CC(=O)CC[C@@H]4[C@H]3C(=C)C[C@@]21CC [Etonogestrel]	12.2	-2.36	0.0241	-5.37	10.4
Cc1cccc(C)c1OCC(=O)N[C@@H](Cc1ccccc1)[C@@H](O)C[C@H](Cc1ccccc1)NC(=O)[C@H](C(C)C)N1CCCNC1=O [Lopinavir]	10.5	-2.95	-0.504	-4.82	-0.255
O=C(O)C1(C(=O)O)CCC1.[NH2-].[NH2-].[Pt+2] [Carboplatin]	-3.06	-1.15	-11.9	0.48	-2.73
CC(C)c1c(C(=O)Nc2ccccc2)c(-c2ccccc2)c(-c2ccc(F)cc2)n1CC[C@@H](O)C[C@@H](O)CC(=O)O [Atorvastatin (calcium salt hydrate)]	2	-0.915	-6.37	-0.794	-0.114
CCCCCCCCCCC[C@@H](C[C@@H]1OC(=O)[C@H]1CCCCCC)OC(=O)[C@H](CC(C)C)NC=O [Orlistat]	0.283	0.288	10.8	3.74	2.67
